Inconclusive results are not listed. Where a call stands in place of a potency, no number is given. Active and inactive are the calls of the source. Calls come from the whole dose curve; as a rule, active = well fitted cell-killing curve with a large enough effect in the repeat runs (not every such curve was filed as active); inconclusive = weak or mixed curves, or effect the other way; inactive = no such curve, though single readings can be large or run the other way.

This test in a line: qHTS assay to identify small molecule antagonists of the farnesoid-X-receptor (FXR) signaling pathway - cell viability counter screen (AID 743221). Note: nearly all actives have a fitted effect of over 50% in size. To be noted: FXR-bla HEK293T viability, CellTiter-Glo luminescence, 16 h; series mostly up to 62.6 µM. The text has this: National Center for Advancing Translational Sciences [NCATS]
NIH Chemical Genomics Center [NCGC]
U.S. Environmental Protection Agency [EPA]
National Institutes of Environmental Health Sciences [NIEHS]
National Toxicology Program [NTP]
U.S. Food and Drug Administration [FDA]
The farnesoid-X-receptor (FXR), a nuclear hormone receptor, is highly expressed in liver, intestine, kidney and adrenal cortex. Natural ligands of FXR are the bile acids (Cholic acid, Chenodeoxy cholic acid etc). FXR is an important regulator of diverse metabolic pathways, including the bile acid homeostasis, lipid and glucose metabolisms. FXR regulates the expression of target genes by binding either as a monomer or as a heterodimer with the retinoid X receptor (RXR). Numerous studies have reported that FXR exerts protective function during cholestasis, diabetes, liver regeneration, and cancer. To identify compounds that inhibit FXR signaling, GeneBLAzer FXR-UAS-bla HEK 293T cell line (Invitrogen, Carlsbad, CA) containing a beta-lactamase reporter gene under the control of a UAS response element was used to screen the Tox21 10K compound library. The cytotoxicity of the Tox21 compound library against the FXR-bla cell line was tested in parallel by measuring the cell viability using CellTiter-Glo assay in the same wells.
Tox21 Assay Protocol Summary:
FXR-bla cells were dispensed at 5000 cells/5uL/well in 1536-well black wall/clear bottom plates using a Multidrop Combi (Thermo Fisher Scientific, Waltham, MA) dispenser. After the assay plates were incubated at 37 C and 5% CO2 for 5 h, 23 nL of compounds dissolved in DMSO, positive controls or DMSO only was transferred to the assay plate by a Pintool station (Kalypsys, San Diego, CA), followed by addition of 1 uL Chenodeoxycholic acid (50 uM, final concentration in the wells). The assay plates were incubated at 37C for 16 h. After 1 uL of LiveBLAzerTM B/G FRET substrate was added using a Bioraptr Flying Reagent Dispenser (FRD) workstation (Beckman Coulter, Indianapolis, IN), the plates were incubated at room temperature for 2 h, and fluorescence intensity was measured by an Envision plate reader (PerkinElmer, Shelton, CT). For cell viability readout that measures cytotoxicity, 4uL/well of CellTiter-Glo reagent was added into the assay plates using a Bioraptr FRD. After 30 min incubation at room temperature, the luminescence intensity in the plates was measured using a ViewLux plate reader (PerkinElmer).
(In general: In qHTS, concentration-response curves come from the screen itself.)
In the case of `OCCNCCO`, the Potency entry was “inactive”. In the case of `COc1ccc2nc(N)sc2c1`, the Potency result is “inactive”. As for `CC/C=C\C/C=C\C/C=C\CCCCCCCC(=O)O`, the Potency entry was “inactive”. Turning to `CC(C)[N+](C)(CCOC(=O)C1c2ccccc2Oc2ccccc21)C(C)C`, the Potency entry was “inactive”. Under `C1CN(SSN2CCOCC2)CCO1` stands “inactive”; under `CC(=O)O[C@]1(C(C)=O)CC[C@H]2[C@@H]3C=C(C)C4=CC(=O)CC[C@]4(C)[C@H]3CC[C@@]21C`, “inactive”. In the case of `[Na+]`, the Potency entry is “inactive”.

On to `c1ccc2c(c1)ccc1cc3c(ccc4ccccc43)cc12`, for which the Potency entry was “inactive”. The entry for `c1ccc2ncccc2c1` is “inactive”; for `ClC/C=C/CCl` it is “inactive”; for `CC(C)[C@@H]1CC[C@@H](C)CC1=O` it is “inactive”. Take `FC(F)(F)C(Cl)Br` (stereo not given): the Potency entry is “inactive”.

For the compound `CCc1cccc2c3c([nH]c12)C(CC)(CC(=O)O)OCC3` (stereo not given), the Potency result is “inactive”. As for `NCCN`, the Potency result was “inactive”. Under `CC(=O)[C@@]1(O)CC[C@H]2[C@@H]3C[C@H](C)C4=CC(=O)C=C[C@]4(C)[C@@]3(F)[C@@H](O)C[C@@]21C` stands “inactive”. Under `Nc1ccc2c(O)cc(S(=O)(=O)O)cc2c1` stands “inactive”; under `Cc1ccc(C)c(O)c1`, “inactive”; under `O=C1CCc2ccccc2O1`, “inactive”. Regarding `COC(=O)CC(=O)OC`, the Potency entry was “inactive”. The entry for `C=CC(C)(O)CCC=C(C)C` (stereo not given) is “inactive”.

`C=C[Si](OCCOC)(OCCOC)OCCOC`: the Potency entry was “inactive”. The entry for `OC[C@@H](O)[C@@H](O[C@@H]1O[C@H](CO)[C@H](O)[C@H](O)[C@H]1O)[C@H](O)[C@@H](O)CO` is “inactive”. The entry for `COC(=O)c1ccc(C)cc1` is “inactive”; for `NCCOCCO` it is “inactive”; for `CC1(C)NC(=O)N(c2ccc([N+](=O)[O-])c(C(F)(F)F)c2)C1=O` it is “inactive”. Regarding `CCCCCCCC/C=C\CCCCCCCC(=O)O`, the Potency entry was “inactive”. Take `O=C(O)CCCC(=O)O`: the Potency entry is “inactive”. The entry for `C=CCOC(=O)C(=C)C` is “inactive”. The entry for `CCC/C=C/C=O` is “inactive”; for `C=C[C@H]1CN2CC[C@H]1C[C@@H]2[C@@H](O)c1ccnc2ccc(OC)cc12` it is “inactive”; for `C[N+](C)(C)CCO` it is “inactive”.

As to `C/C=C/C(=O)N(CC)c1ccccc1C`, the Potency entry was “inactive”. Regarding `CN(C)/N=N/c1nc[nH]c1C(N)=O`, the Potency entry is “inactive”. The entry for `Oc1c(Cl)ccc(Cl)c1Cl` is “inactive”; for `CNC[C@H](O)c1ccc(O)c(O)c1` it is “inactive”.

Regarding `C=C1C[C@H]2[C@@H]3C=C(C)C4=CC(=O)CC[C@]4(C)[C@H]3CC[C@]2(C)[C@@]1(OC(C)=O)C(C)=O`, the Potency result was “inactive”. The entry for `CC(C)(Oc1ccc(Cl)cc1)C(=O)O` is “inactive”; for `C=CCNCC=C` it is “inactive”; for `CC1(C)OC(=O)NC1=O` it is “inactive”.

Regarding `O=[Se](O)O`, the Potency result was “inactive”.

(Values after PubChem BioAssay (Tox21).)
